A short description of test [1]: qHTS drug screen for cell cycle checkpoint inhibitors in PARPi-resistant BRCA-mutant ovarian cancer cell lines. (AID 1963452; calls by dose curve). Particulars: PEO1/OlaR viability, CellTiter-Glo luminescence, 96 h, stronger effect = lower value. The procedure, abridged: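 PEO1, PEO4 and PEO1/OlaR ovarian cancer cells, 600 per well, exposed 96 h at 37C to a dilution series. Viability read by CellTiter-Glo luminescence, normalized to DMSO and empty wells; activity summarized as Z-AUC.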

The nature of test [2]: qHTS for identification of novel therapeutic agents for treatment of microphthalmiaassociated transcription factor (MiT) renal cell carcinoma (RCC) (AID 1963991). Particulars: CellTiter-Glo, 48 h, stronger effect = lower value. The procedure, abridged:
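Three TFE3-fusion RCC lines (UOK109, UOK124, UOK145), 500 cells/well in complete medium, were treated with MIPE 4.0 compounds for 48 hours at 37 C. Viability was by CellTiter-Glo luminescence, normalized to DMSO (100%) and empty wells (0%); curves fitted over 11 concentrations.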
In general terms: Quantitative high-throughput screening tests each substance at several concentrations.

Test [3] can be described thus: qHTS profiling for inhibitors of Plasmodium falciparum proliferation (AID 504749). Also: potency is read from the fitted curve at half-maximal effect.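 As to activity, negative = inhibition: 0% = DMSO vehicle and full inhibition = artemisinin control.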 As to all read-outs here: nearly all actives have a fitted effect of over 60% in size. Particulars: P. falciparum in erythrocytes, SYBR Green DNA, 72 h; for activity, negative = inhibition: at 28.7 µM (top of the series). Summed up:
(§1)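 SYBR Green fluorescence (ex 485 nm, em 535 nm) reports parasite DNA after 72 h compound exposure of infected red cells at 0.3% parasitemia, 2.5% hematocrit; signal normalized to 0.29 uM artemisinin and vehicle wells.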

Test [4] has as its system 7G8. Described as above. Particulars: P. falciparum in erythrocytes, SYBR Green DNA, 72 h; series mostly up to 28.7 µM. The procedure, abridged: as §1
For test [5], the system named is AA1029. Described as above. Particulars: P. falciparum in erythrocytes, SYBR Green DNA, 72 h; series mostly up to 28.7 µM. The procedure, abridged:
as §1

The test system of test [6] is AS120. The test is described as above. Particulars: P. falciparum in erythrocytes, SYBR Green DNA, 72 h; series mostly up to 28.7 µM. The procedure, abridged: as §1
The test system of test [7] is ATS189. Described as above. Particulars: P. falciparum in erythrocytes, SYBR Green DNA, 72 h; series mostly up to 28.7 µM. Summed up:
as §1

Test [8] concerns ATS95. The description is as above. Particulars: P. falciparum in erythrocytes, SYBR Green DNA, 72 h; series mostly up to 28.7 µM. The procedure, abridged:
as §1

The subject of test [9] is C2A. The description is as above. Particulars: P. falciparum in erythrocytes, SYBR Green DNA, 72 h; series mostly up to 28.7 µM. The procedure, abridged:
as §1

The subject of test [10] is CP185. Described as above. Particulars: P. falciparum in erythrocytes, SYBR Green DNA, 72 h; series mostly up to 28.7 µM. The procedure, abridged:
as §1

Test [11] deals with CP191. The description is as above. Particulars: P. falciparum in erythrocytes, SYBR Green DNA, 72 h; series mostly up to 28.7 µM. Summed up:
as §1

Test [12] has as its system CP192. The description is as above. Particulars: P. falciparum in erythrocytes, SYBR Green DNA, 72 h; series mostly up to 28.7 µM. The procedure, abridged: as §1
Test [13] has as its system CP194. Described as above. Particulars: P. falciparum in erythrocytes, SYBR Green DNA, 72 h; series mostly up to 28.7 µM. The procedure, abridged:
as §1

The subject of test [14] is CP201. Described as above. Particulars: P. falciparum in erythrocytes, SYBR Green DNA, 72 h; series mostly up to 28.7 µM. The procedure, abridged: as §1
For test [15], the system named is CP203. The test is described as above. Particulars: P. falciparum in erythrocytes, SYBR Green DNA, 72 h; series mostly up to 28.7 µM. The procedure, abridged:
as §1

Test [16] relates to CP211. The description is as above. Particulars: P. falciparum in erythrocytes, SYBR Green DNA, 72 h; series mostly up to 28.7 µM. Summed up:
as §1

Test [17] deals with CP215. The description is as above. Particulars: P. falciparum in erythrocytes, SYBR Green DNA, 72 h; series mostly up to 28.7 µM. Summed up: as §1
Test [18] deals with CP217. The test is described as above. Particulars: P. falciparum in erythrocytes, SYBR Green DNA, 72 h; series mostly up to 28.7 µM. The procedure, abridged: as §1
The test system of test [19] is CP237. The description is as above. Particulars: P. falciparum in erythrocytes, SYBR Green DNA, 72 h; series mostly up to 28.7 µM. The procedure, abridged:
as §1

Test [20] concerns 3D7. Described as above. Particulars: P. falciparum in erythrocytes, SYBR Green DNA, 72 h; series mostly up to 28.7 µM. Summed up:
as §1

Where [21] appears, read: measured here: PEO1 parental Z-AUC.
The mark [22] stands for this setting: TFE3-RCC UOK109 viability, measured here: UOK109 Z-AUC.
Setting [23] is: TFE3-RCC viability, measured here: UOK124 Z-AUC.
Setting [24] is: TFE3-RCC viability, measured here: UOK145 Z-AUC.

Results filed as inconclusive are left out. The source made the active and inactive calls. Unless noted, calls follow the shape of the dose curve; as a rule, active = well fitted inhibition curve with a large enough effect; inconclusive = small, poorly fitted or top-dose-only effect; inactive = flat fitted curve, though single readings scatter.

For the compound `COC(=O)C1=C(C)NC(C)=C(C(=O)OCCN2CCN(C(c3ccccc3)c3ccccc3)CC2)C1c1cccc([N+](=O)[O-])c1` (configuration not stated), the results for the Z-AUC in test [1], in test [1] (setting [21]) and in [1] (measured here: PEO4 Z-AUC) were -0.27 (inactive), -0.345 and 0.196, respectively. The z-score is 0.729 in test [2] (setting [22]), 0.516 in test [2] (setting [23]) and -0.011 in [2] (setting [24]). The Potency in [3] (parasite line A) was 3.16 µM (active); in test [3] (parasite line B), 3.98 µM (active); in test [4] it was 1.41 µM (active); in test [5], 2.24 µM (active); in test [6], 2 µM (active); in test [7], 1.58 µM (active). For the same compound, the Potency in test [8] is 2.51 µM (active); in test [9], 3.55 µM (active); in [10], 4.47 µM (active); in [11], 3.16 µM (active); in test [12], 4.78 µM (active); in test [13] it was 5.36 µM (active). Moreover, the Potency is 7.57 µM (active) in test [14]; 3.79 µM (active) in test [15]; 3.79 µM (active) in test [16]; 3.38 µM (active) in [17]; 3.16 µM (active) in [18]; 3.16 µM (active) in test [19].

In the case of `CC(C)(C)NC(=O)[C@H]1CN(Cc2cccnc2)CCN1C[C@@H](O)C[C@@H](Cc1ccccc1)C(=O)N[C@H]1c2ccccc2C[C@H]1O`, the Potency in test [9] is 10 µM (active); in test [11], 8.91 µM (active); in [12], 10.7 µM (active); in test [13], 15.1 µM (active); in test [14], 16.9 µM (active); in [17], 15.1 µM (active). Further, the Potency is 11.2 µM (active) in test [18] and 8.91 µM (active) in [19].

As to `CN1c2cc(O)c(N=NC(N)=O)cc2CC1S(=O)(=O)O` (configuration not stated), the Z-AUC in test [1] is 1.01 (inactive); in [1] (setting [21]), 0.677; in test [1] (measured here: PEO4 Z-AUC) it was 1.13. Further, the figures for the z-score in test [2] (setting [22]), in test [2] (setting [23]) and in test [2] (setting [24]) were 0.359, 0.697 and 0.51, respectively. In addition, the activity, negative = inhibition in test [3] (parasite line A) was -0.188% (inactive); in [3] (parasite line B), 7.8% (inactive). The Potency result in [20], in test [4], in test [5], in test [6], in test [7] and in test [8] was “inactive” in each case. The Potency entry in test [9], in test [10], in test [11], in test [12], in test [13] and in [14] was “inactive” each time. Besides, the Potency entry in [15], in test [16], in test [17], in test [18] and in test [19] was “inactive” in each case.

Consider `COc1cc(C(=O)NS(=O)(=O)c2ccccc2C)ccc1Cc1cn(C)c2ccc(NC(=O)OC3CCCC3)cc12`, for which the Z-AUC was 1.83 (inactive) in test [1], 1.16 in test [1] (setting [21]) and 1.3 in test [1] (measured here: PEO4 Z-AUC). Besides, the activity, negative = inhibition in test [3] (parasite line A) was -4.29% (inactive). In addition, the Potency entry in test [20], in test [5], in test [6], in [8], in [9] and in [10] was “inactive” each time. The Potency entry in test [11], in [12], in [14] and in test [19] was “inactive” each time. Also, the Potency in test [4] is 12.6 µM (active).

Source of the values: PubChem BioAssay (NCATS).
